Records with an inconclusive call do not appear. Values without a mark were called inactive. Calls of active or inactive are those of the source. Calls come from the whole dose curve; as a rule, active = well fitted cell-killing curve with a large enough effect; inconclusive = small, poorly fitted or top-dose-only effect, or effect the other way; inactive = no such curve, though single readings can be large or run the other way.
Assay: Cell Viability - LYMP2-005 (AID 967)
Details: LYMP2-005 lymphoblastoid cell viability; series mostly up to 92.2 µM; activity change, negative = viability loss: at the top concentration
Excerpt: NIH Chemical Genomics Center [NCGC]
NIH Molecular Libraries Screening Centers Network [MLSCN]
National Institutes of Environmental Health Sciences [NIEHS]
National Toxicology Program [NTP]
We have developed a 1536-well cell-based assay for quantitative high throughput screening (qHTS) against a number of cell lines to determine in vitro cytotoxicity of small molecules. This particular assay uses a human lymphoblastoid cell line (LYMP2-005) purchased from Coriell Institute for Medical Research.
NCGC Assay Protocol Summary:
The CellTiter-Glo luminescent cell viability assay (Promega) is a homogeneous method to measure the number of viable cells in culture. The end point readout of this assay is based on quantitation of intracellular ATP, an indicator of metabolic activity, using the luciferase reaction. Luciferase catalyzes the oxidation of beetle Luciferin to oxyluciferin and light in the presence of ATP. The luminescent signal is proportional to amount of ATP present.
Using the CellTiter-Glo luminescent cell viability assay, the amount of cellular ATP was measured in the lymphoblastoid cell line with complete culture medium following compound treatment for 24 hours. The assay was performed in opaque white Kalypsys 1536-well plates. In the screen, tetraoctylammonium bromide was used as positive control. Library compounds were measured for their ability to cause acute toxicity in the cell line, as reflected by a decrease in intracellular ATP levels, in a concentration-dependent manner. […] AC50 values were determined from concentration-response data modeled with the standard Hill equation.
qHTS protocol for CellTiter Glo lymphoblastoid cellular assay
[Step] [Parameter] [Value] [Description]
1. Reagent; 5 uL; 2500 lymphoblastoid cells/well
2. Time; 5 hr; 37 C incubation
4. Controls; 23 nL; Tetraoctylammonium bromide 6.4pM to 92 uM
5. Time; 24 hr; 37 C incubation
6. Reagent; 5 uL; CellTiter Glo reagent
7. Time; 30 min; Room Temperature
8. Detection; Luminescence; Viewlux plate reader
Keywords: cell viability, cytotoxicity, lymphoblastoid cell line, luminescence, NTPHTS, NTPHTS_NCGC, NIEHS, DSSTox, MLSMR, MLSCN, NIH Roadmap, qHTS, NCGC

SMILES	activity change, negative = viability loss [%]	outcome
[Cl][In]([Cl])[Cl]	10.6	–
CCCCCCCCCCCCOS(=O)(=O)O	–	inactive
Cc1cc(CC(=O)O)n(C)c1C(=O)c1ccc(Cl)cc1	-29	–
NC(=O)N/N=C/c1ccc([N+](=O)[O-])o1	-14.2	–
Cc1cc2nc3c(=O)[nH]c(=O)nc-3n(C[C@H](O)[C@H](O)[C@H](O)CO)c2cc1C	9.19	–
Nc1ccc(S(=O)(=O)Nc2nccs2)cc1	-23.1	–
NCCNCCNCCNCCN	2.73	–
NCCNCCNCCN	13.7	–
COc1ccccc1O	–	inactive
O=C1O[C@H]([C@@H](O)CO)C(O)=C1O	-10.9	–
CC12CCC(CC1)C(C)(C)O2	15.1	–
CCCCOC(=O)c1ccc(O)cc1	4.6	–
Oc1cccc(O)c1	-44.4	–
NC(=O)c1ncn([C@@H]2O[C@H](CO)[C@@H](O)[C@H]2O)n1	-21.6	–
C[C@]12C[C@H](O)[C@H]3[C@@H](CCC4=CC(=O)CC[C@@]43C)[C@@H]1CC[C@@H]2C(=O)CO	-19.6	–

From PubChem BioAssay (NCATS)
